Bioassay records as filed in PubChem BioAssay.
Only some compounds are listed: those with a hit (about 8.7% of all), similar ones and a draw of the others.
JMJD2A Tudor: blocks the human JMJD2A Tudor domain. AlphaScreen JMJD2A-Tudor / H3K4me3 peptide binding. Potency, µM (highest dose often 114 µM), for the others: at the highest dose activity change, negative = inhibition, actives largely listed as inhibitors. 4.4% of 390,000 active. AID 504339; also: % is scaled to controls: 0 for no effect and ±100 for the full control effect; nearly all actives have a fitted effect of over 50% in size
HP1b chromo inh: blocks HP1-beta chromodomain binding to methylated histone tails; P83916; AlphaScreen HP1-beta / biotin-H3K9me3 peptide binding; Potency, µM (top dose mostly 114 µM), for inactives: at the top dose activity change, negative = inhibition, hits mostly inhibitors; 0.56% of 390,000 active; also: nearly all actives have a fitted effect of over 70% in size
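AlphaScreen: HP1-beta (50 nM) preformed 30 min with biotin-H3(1-18)K9me3 peptide (50 nM) in PBS pH 7.4, 0.01% Tween-20. Compound added for 30 min at RT, then streptavidin donor/nickel chelate acceptor beads (10 ug/mL) for 30 min.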
G9a block: inhibitors of human histone lysine methyltransferase G9a | G9a H3K9 monomethylation, AlphaScreen, 2 h | 8.8% of 350,000 active | Q96KQ7 | Potency, µM (highest dose often 102 µM), for the others: at the top dose activity, negative = inhibition, actives largely listed as inhibitors; also: % is scaled to controls: 0 for no effect and ±100 for the full control effect; nearly all actives have a fitted effect of over 75% in size
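Using a bead-based AlphaScreen, monomethylated H3K9 product from 2 h room-temperature reactions (G9a 20 nM, peptide 500 nM, SAM 20 uM) was detected with 0.5 ug/mL rabbit anti-H3K9me1 antibody.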
12-LOX inh: inhibitors of human 12S-lipoxygenase ALOX12; P18054; 1.1% of 580,000 active; Potency, µM (titrated, usually from 108 µM), without a hit: at the highest dose activity change, negative = inhibition, most hits filed as inhibitors; purified 12hLO, xylenol orange hydroperoxide absorbance; AID 1671190; also: % is scaled to controls: 0 for no effect and ±100 for the full control effect
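Hydroperoxide product was detected by ferrous iron/xylenol orange as the 573 to 405 nm absorbance ratio. Arachidonic acid at 40 uM (final) was turned over for 30 min at room temperature by 150 nM human 12hLO, pH 7.0 Hepes buffer, after 15 min compound preincubation.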
BAZ2B block: BAZ2B (human) inhibition; Q9UIF8; Potency, µM (top dose mostly 114 µM), for the others: top-dose activity change, negative = inhibition, hits mostly inhibitors; 4.4% of 360,000 active; AlphaScreen BAZ2B-H3K14Ac peptide displacement; also: % is scaled to controls: 0 for no effect and ±100 for the full control effect; nearly all actives have a fitted effect of over 60% in size
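BAZ2B 50 nM plus b-H3(5-23)K14Ac 50 nM, PBS pH 7.4/0.01% Tween-20, 30 min RT; compound added (max 110 uM), 30 min RT; streptavidin donor/Ni-chelate acceptor beads 10 ug/mL final, 20 min dark; AlphaScreen read.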
Sfp PPTase inh: Sfp phosphopantetheinyl transferase inhibition | 3.5% of 310,000 active | Potency, µM, for the others: largest response in the series, negative = inhibition, actives largely listed as inhibitors | Q9F4F7 | Biochemical Sfp PPTase activity, qHTS;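 also: the enzyme is Sfp with the accession as filed and its product quenches rhodamine fluorescence; 0% = enzyme reaction without inhibitor and -100% = no enzyme wells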
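With Hepes-Na pH 7.6 buffer containing 10 mM MgCl2, Sfp (15 nM) modified BHQ-2-YbbR (12.5 uM) using rhodamine-CoA (5 uM). Two reads 30 minutes apart at 525/598 nm yielded each well's rate.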
Starred values were filed as active, the others as inactive; ? = inconclusive; / = not tested or not shown; [ ] = another dose, or the depositor's remark. Calls follow the shape of the dose curve; as a rule, active = well fitted curve in the direction sought with a large enough effect; inconclusive = small, poorly fitted or top-dose-only effect, or another doubt; inactive = no such curve, though single readings can be large; an effect the other way counts as inactive or inconclusive. Potency is read from the fitted curve at half-maximal effect.

SMILES | JMJD2A Tudor | HP1b chromo inh | G9a block | 12-LOX inh | BAZ2B block | Sfp PPTase inh
Cc1[nH]c2ccccc2c1SCc1ccccc1 | -10.4% | 47.2% | 2.4% | 5.0% | 9.4% | -0.3%
Cc1cccc(NC(=S)/N=C(\N)Nc2nc(C)c3cc(C)ccc3n2)c1 | -27.2% | 22.5% | 6.5% | 39.8µM* | 0.7% | 10.9%
Cc1ccc(/C=C/C(=O)NCc2cccs2)cc1 | ? | 21.1% | 6.2% | -8.6% | 32.0% | ?
CCOC(=O)C1=C(C)NC(=O)NC1c1ccc(N(CC)CC)cc1 (stereo not drawn) | ? | 10.1% | 44.7µM* | -4.2% | -36.8% | 7.1%
Cc1cc(=O)oc2cc(OC(=O)COc3ccccc3)ccc12 | / | / | / | 1.7% | / | /
COc1ccc([C@H]2N[C@]3(CCCN(Cc4cccn4C)C3=O)[C@H]3C(=O)N(C)C(=O)[C@@H]23)cc1 | / | / | / | 11.2µM* | / | /
CSc1ccc(CN2CCN(Cc3ccccc3)C(CCO)C2)cc1 (stereo not drawn) | -18.4% | 18.5% | -8.3% | -1.7% | -12.5% | 15.8%
COc1ccc(Br)cc1[C@@H]1Nc2ccc(C(=O)O)cc2[C@@H]2C=CC[C@@H]21 | -35.3% | -7.3% | ? | ? | ? | /
O=S(=O)(c1ccc(C(F)(F)F)cc1)N1CCCC1c1nncn1Cc1ccncc1 (stereo not drawn) | / | / | / | 40.2% | / | /
CN1CCc2c([nH]c3ccccc23)C12CCN(C(=O)c1cn(C)cn1)CC2 | / | / | / | 5.3% | / | /
C[N+]1(C)CC2CCC(Cl)=C(Cl)C2C1 (stereo not drawn) | / | / | / | -27.6% | / | /
O=C1NC(=S)S/C1=C\c1cc(Cl)cc(Cl)c1O | 39.8µM* | 44.7µM* | / | 44.7µM* | / | /
